The results in this text go back to PubChem BioAssay (NCI).

Experiment [1] can be described thus: NCI Yeast Anticancer Drug Screen. Data for the rad50 strain (AID 155).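 Also: 0% = growth of vehicle-only cultures of the same strain.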 The note with it: S. cerevisiae rad50 strain growth inhibition; at 50.0 µM; active compounds read high. The gist of the method: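 A DNA repair-deficient yeast mutant serves as the test organism; compound-induced growth inhibition is calculated against vehicle-treated cells.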
Experiment [2] is described as follows: NCI Yeast Anticancer Drug Screen. Data for the mec2-1 strain (AID 157). As to conditions: S. cerevisiae mec2-1 strain, at 50.0 µM, active compounds read high. The gist of the method: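 Compounds were applied to mec2-1 yeast cells. Their growth was then compared with that of vehicle-treated cultures to give growth inhibition.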
Experiment [3] can be described thus: NCI Yeast Anticancer Drug Screen. Data for the sgs1 mgt1 strain (AID 161).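 Also: 0% = growth of cultures given vehicle only.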 As to conditions: S. cerevisiae sgs1 mgt1 strain, at 50.0 µM, active compounds read high. The gist of the method:
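Compounds are added to genetically altered yeast, and growth is compared with cultures given vehicle alone to give percent inhibition.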

Experiment [4] in a line: NCI Yeast Anticancer Drug Screen. Data for the cln2 rad14 strain (AID 165).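 Also: 0% = growth equal to vehicle treated cultures.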 As to conditions: S. cerevisiae cln2 rad14 strain, at 50.0 µM, active compounds read high. The gist of the method: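 Strain: cln2 rad14 yeast, altered in cell cycle control and DNA damage repair. Read-out: growth inhibition vs vehicle.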
Experiment [5] in a line: NCI Yeast Anticancer Drug Screen. Data for the bub3 strain (AID 167). As to conditions: S. cerevisiae bub3 mutant strain, at 50.0 µM, active compounds read high. An outline of the steps: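 Inhibition values come from growth of compound-treated mutant yeast normalised to vehicle-treated controls.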
A short description of experiment [6]: NCI Yeast Anticancer Drug Screen. Data for the mlh1 rad18 strain (AID 175). The note with it: S. cerevisiae mlh1 rad18 strain growth inhibition; at 50.0 µM; active compounds read high. The gist of the method: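 A repair-deficient yeast strain is exposed to test compound, and growth is scored relative to vehicle-treated controls.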

SMILES strings stand for the structures. About 79,000 compounds went through this panel and 15% of them were active in at least one assay; those are over-represented in the sample as a whole. Values without a mark were called inactive. Activity calls are given as the source filed them. Rule as the data show it: active = growth inhibition above about 70%; inactive = the rest.

Turning to `Cc1nc2cc(C)c(C)cc2[nH]1`, the growth inhibition was -7.55% in experiment [1]; -1% in experiment [2]; 3.75% in experiment [3]; -9.15% in experiment [4]; 8.9% in experiment [5]; 5.8% in experiment [6].
On to `O=[N+]([O-])c1ccc(C2ON=C(c3ccccc3)N2C23CC4CC(CC(C4)C2)C3)cc1` (stereo unspecified), for which the growth inhibition was -12.6% in experiment [1]; -9% in experiment [2]; -6.1% in experiment [3]; 25.5% in experiment [4]; -6.5% in experiment [5]; -28.4% in experiment [6].
As for `COc1ccc(C2CC(=O)N(c3nccc(C)n3)C(=O)C2)cc1`, the growth inhibition in experiment [1] is 13.5%; in experiment [2] it was 14.4%; in experiment [3], 15.9%; in experiment [4] it was -19.1%; in experiment [5], -16.5%; in experiment [6], 14.2%.
Take `CC(C)=CCCC(C)C1CCC2C3CC=C4CC(O)CCC4(C)C3CCC12C` (stereo unspecified): the growth inhibition in experiment [1] is 34.5%; in experiment [2] it was 45%; in experiment [3], 48.2%; in experiment [4], 34.4%; in experiment [5] it was 12.9%; in experiment [6], 72.3% (active).
As for `COC(=O)C1=NOC(COc2ccc([N+](=O)[O-])cc2)C1` (stereo unspecified), the growth inhibition in experiment [1] is 9.4%; in experiment [2], -2.9%; in experiment [3], 20.4%; in experiment [4] it was -8.55%; in experiment [5] it was -1.65%; in experiment [6], 19.1%.
In the case of `CC12CCC(CC1C(=O)O)C2` (stereo unspecified), the growth inhibition in experiment [1] was 19.4%; in experiment [2], 16.3%; in experiment [3], 24.9%; in experiment [4], 22.1%; in experiment [5], 9.75%; in experiment [6], 15.3%.
Take `Cc1ccc(-c2cc(-c3ccccc3)c(C#N)c(=O)[nH]2)cc1`: the growth inhibition was 16.1% in experiment [1]; 9.4% in experiment [2]; 12.6% in experiment [3]; 8.55% in experiment [4]; 3.8% in experiment [5]; 25.6% in experiment [6].
As for `Nc1nc(SCc2ccccc2[N+](=O)[O-])c2[nH]cnc2n1`, the growth inhibition in experiment [1] is 29.2%; in experiment [2], 22.2%; in experiment [3], 16.2%; in experiment [4], 14.1%; in experiment [5] it was 45.4%; in experiment [6] it was 34%.
With `CCOC(=O)CC1C(C)C(C)NC(C)C1C` (stereo unspecified), the growth inhibition is -1.85% in experiment [1]; -24.3% in experiment [2]; -20.2% in experiment [3]; 12.1% in experiment [4]; 2.95% in experiment [5]; 5.75% in experiment [6].
Turning to `O=CNC(NC=O)c1ccccc1[N+](=O)[O-]`, the growth inhibition in experiment [1] was 29.9%; in experiment [2], 20.8%; in experiment [3], 30.1%; in experiment [4], 0.65%; in experiment [5], 52.5%; in experiment [6] it was 28.6%.
`Cc1ccc(-c2nnc(C)o2)cc1`: the growth inhibition in experiment [1] was 5.55%; in experiment [2], -6.65%; in experiment [3] it was -7.85%; in experiment [4] it was -35.6%; in experiment [5], 13.3%; in experiment [6], 6.2%.
Consider `CC1(C)C2C/C(=N/O)C(=O)C1C2` (stereo unspecified), for which the growth inhibition in experiment [1] is -4.5%; in experiment [2] it was 4.05%; in experiment [3], 8.8%; in experiment [4] it was 14.6%; in experiment [5], -16.9%; in experiment [6], -20.2%.
Turning to `CC(=O)CC1=CC(C(C)(C)C)=CC(=O)C1=O`, the growth inhibition in experiment [1] was 43.1%; in experiment [2], 26.1%; in experiment [3] it was 30.1%; in experiment [4], 49%; in experiment [5], 8.6%; in experiment [6] it was 49.5%.
As to `CC1CCOCO1` (stereo unspecified), the growth inhibition was -3.3% in experiment [1]; 0.1% in experiment [2]; -1.05% in experiment [3]; 1.75% in experiment [4]; 13.1% in experiment [5]; -9.2% in experiment [6].
For `CC(=O)OCC1CC=CCC1C` (stereo unspecified), the growth inhibition in experiment [1] is 5.35%; in experiment [2] it was -15.7%; in experiment [3], -10.2%; in experiment [4] it was 1.75%; in experiment [5] it was 2.75%; in experiment [6], 1.5%.
For the compound `COP(=O)(O)OP(=O)(O)OC`, the growth inhibition is 1.2% in experiment [1]; -29.5% in experiment [2]; 25.2% in experiment [3]; 6.35% in experiment [4]; 13.8% in experiment [5]; 16.8% in experiment [6].
Consider `CS(=O)(=O)OC12CC3CC(CC(C3)C1)C2`, for which the growth inhibition was 7.3% in experiment [1]; -9.1% in experiment [2]; -11.8% in experiment [3]; -26.5% in experiment [4]; -0.75% in experiment [5]; 5.55% in experiment [6].
With `O=C(NCCCCl)c1c(O)c2ccccc2[nH]c1=O`, the growth inhibition is 58.8% in experiment [1]; 25.5% in experiment [2]; 52% in experiment [3]; 18.1% in experiment [4]; 46.2% in experiment [5]; 27.8% in experiment [6].
In the case of `N=C(N=C(C(Cl)(Cl)Cl)C(Cl)(Cl)Cl)N=C(C(Cl)(Cl)Cl)C(Cl)(Cl)Cl`, the growth inhibition in experiment [1] was 8.75%; in experiment [2], 15.3%; in experiment [3] it was 11.1%; in experiment [4], -8.55%; in experiment [5], -24.2%; in experiment [6], 19.6%.
As for `O=C1OC(=O)C2C1N=NC2(c1ccccc1)c1ccccc1` (stereo unspecified), the growth inhibition in experiment [1] is 47.3%; in experiment [2], 26%; in experiment [3], 22.1%; in experiment [4], -19.3%; in experiment [5], -1.15%; in experiment [6] it was 39.8%.
In the case of `CCCC1(C)OCC(C)([N+](=O)[O-])CO1` (stereo unspecified), the growth inhibition in experiment [1] is -26%; in experiment [2], -11.2%; in experiment [3] it was -3.25%; in experiment [4] it was -22.4%; in experiment [5], -24%; in experiment [6], 10.8%.
